Only some compounds are listed: those with a hit (about 4.3% of all), similar ones and a draw of the others.
MITF act: activators of MITF-driven TRPM1 promoter reporter, primary screen, cell-based, SK-MEL-5, luciferase, single point. SK-MEL-5 TRPM1-promoter luciferase, 24 h; % of positive control, neutral wells = 0. activation, % at 12.5 µM. 300,000 compounds, 0.75% hits;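 active = mean activation of at least 80% with every replicate also reaching 80%; inconclusive = mean reaches 80% but some replicate falls short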;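 also: 0% = neutral control wells and 100% = parthenolide positive control wells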
Wnt act: Wnt/beta-catenin pathway activators, primary screen, cell-based, plate reader, single point. Wnt/beta-catenin reporter cell assay, activator. activation, % at 9.35 µM. 300,000 compounds, 1.2% hits. AID 743398, 2014; in the data active = activation above about 30%, passing the limit was not always enough; inconclusive = no clear call, values can overlap the other calls;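 also: 0% = neutral control wells and 100% = positive control wells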
AF4-AF9 inh: inhibitors of AF4 peptide binding to AF9, primary screen, biochemical, AlphaScreen, biotin-AF4 peptide, FLAG-AF9, single point. Protein AF-9 (Homo sapiens), P42568. AID 651704, 2012. inhibition, % at 10 µM. 350,000 compounds, 0.47% hits;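 active = every replicate reaching a set inhibition limit, whatever the replicate mean, cut at about 25% in these data; inconclusive = mean inhibition reaches that limit but some replicates miss it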;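 also: 0% = plate neutral control median and 100% = total signal loss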
Target sequence (P42568 whole entry, looked up): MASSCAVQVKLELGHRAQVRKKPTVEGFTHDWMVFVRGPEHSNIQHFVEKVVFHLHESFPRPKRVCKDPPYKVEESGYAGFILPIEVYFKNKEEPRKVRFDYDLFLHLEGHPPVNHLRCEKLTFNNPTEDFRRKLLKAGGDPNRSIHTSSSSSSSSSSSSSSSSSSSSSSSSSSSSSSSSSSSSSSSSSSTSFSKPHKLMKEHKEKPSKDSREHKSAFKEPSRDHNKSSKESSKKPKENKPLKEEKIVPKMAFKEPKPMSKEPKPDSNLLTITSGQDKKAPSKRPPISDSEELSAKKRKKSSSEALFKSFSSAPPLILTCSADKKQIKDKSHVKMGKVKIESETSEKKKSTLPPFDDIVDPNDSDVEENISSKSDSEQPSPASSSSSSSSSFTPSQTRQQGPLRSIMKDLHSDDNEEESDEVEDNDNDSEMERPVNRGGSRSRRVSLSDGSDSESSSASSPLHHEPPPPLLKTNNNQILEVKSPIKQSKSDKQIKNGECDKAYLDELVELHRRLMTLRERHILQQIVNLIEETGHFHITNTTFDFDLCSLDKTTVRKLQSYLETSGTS
FGF22 binding: binders of human FGF22 protein, primary screen, FGF22 synaptogenesis inhibitor project, biophysical, thermal shift, single point | AID 651658, 2012 | 340,000 compounds, 1.5% hits | activity (Tm shift, normalised), % at 9.99 µM | recombinant FGF22 thermal shift, SYPRO orange fluorescence; percent of sucrose octasulfate shift, DMSO zero | Fibroblast growth factor 22 (Homo sapiens), Q9HCT0;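 active = mean Tm shift, scaled 0 neutral to 100 positive control, at about 1.3% or above, every replicate too, limit read from the data; inconclusive = no clear call, values can overlap the other calls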
esBAF inh: Bmi1 luciferase reporter increase in mESCs, primary screen, esBAF inhibitor project, mouse ES cells, Bmi1 luciferase knock-in, single point; AID 602393, 2012; reporter increase, % at 12.5 µM; 350,000 compounds, 2% hits; 24 h; 100% = twice the neutral-well signal; in the data active = activation above about 40%; inconclusive = no clear call, values can overlap the other calls;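 also: 0% = median of the plate's neutral control wells and 100% = double that signal; a rise in the Bmi1 reporter signal indicates esBAF inhibition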
SMARCA2 activ: SMARCA2 (BRM) function activators, primary screen, cell-based, luminescence, high throughput | 370,000 compounds, 1% hits | AID 652017, 2013 | activation, % at 9.1 µM | MG213 cells, MMTV-luciferase reporter, dexamethasone, overnight; in the data active = activation above about 7.8%;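 also: 0% = vehicle wells and 100% = reference activator wells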
Numbers without * were called inactive; ? = inconclusive; · = no result shown.

SMILES	MITF act	Wnt act	AF4-AF9 inh	FGF22 binding	esBAF inh	SMARCA2 activ
Clc1cccc(Cc2c(-c3cccc(Br)c3)nc3ccc(Cl)cn23)c1	·	0.1	-1.0	0.3	38.9	0.9
Cc1ccc(-n2cc(-c3ccccc3)c3c(N4CCOCC4)ncnc32)cc1	-1.5	-2.1	5.9	42.9*	·	-3.8
COc1ccc(-c2coc3cc(OC(=O)N4CCOCC4)ccc3c2=O)cc1	40.2	6.2	7.9	0.1	39.5	-0.2
Cc1ccccc1OCC1Cc2c(nc(N)c(C#N)c2N)O1 (stereo not drawn)	78.1	17.3	·	·	49.0*	6.5
Clc1cccc(Cc2c(-c3ccco3)nc3ccc(Br)cn23)c1	·	-2.0	-4.3	-0.1	-5.6	-5.5
C[C@@H]1CN([C@H](C)CO)S(=O)(=O)c2ccc(-c3cccc(C#N)c3)cc2O[C@@H]1CN(C)CC1CC1	·	·	3.4	-0.1	-0.7	·
O=C(CS(=O)(=O)c1cn(Cc2ccc(Cl)cc2)c2ccccc12)N1CCCC1	·	2.8	-2.4	0.0	7.6	-2.4
Cc1ccc(NC(=O)c2snc3ccc(Cl)cc23)cc1C	45.3	48.5*	0.9	0.1	·	6.6
O=C(C1CCCN1S(=O)(=O)c1ccc([N+](=O)[O-])cc1)N1CCN(c2ccccc2)CC1 (stereo not drawn)	·	·	·	·	·	-4.9
COc1ccc(CNC(=O)c2c(N)[nH]c(C(=O)c3ccccc3)c2-c2ccc3ccccc3c2)cc1OC	·	-2.3	·	-0.1	·	-1.3
O=C(C=NNc1ccccc1)c1ccccc1	52.1	58.2*	9.8	-0.2	-45.1	6.7
COc1ccccc1CNCC(=O)Nc1cc(S(=O)(=O)N2CCCCC2)ccc1C	-12.8	-4.3	3.8	0.0	-9.0	1.4
COc1ccccc1Cc1c(-c2cccc(Cl)c2)nc2ccc(Br)cn12	·	5.4	0.5	-0.1	41.8*	2.6
COc1ccc(S(=O)(=O)Nc2ccc3c(c2)C(=O)N([C@H](C)CO)C[C@@H](C)[C@H](CN(C)C(=O)C2CCCCC2)OCCCC[C@@H](C)O3)cc1	·	·	2.2	1.5*	8.0	·
Cc1ccc(C2=NC(=O)/C(=C/c3cc(O)c(O)c(Br)c3)S2)cc1	-2.2	-1.0	1.9	43.4*	6.3	1.4
COc1ccc(Cl)cc1Nc1nc(N)c2ccccc2n1	·	6.6	4.1	·	13.0	-1.7
CCOc1ccc(NCc2cccn2-c2nnc(N3CCC(C(=O)NCCCN4CC(C)CC(C)C4)CC3)s2)cc1 (stereo not drawn)	-89.8	1.8	39.9*	0.0	-86.4	0.2
CCN(CC)c1ccc(NC(=O)/C=C\c2ccccc2Cl)cc1	95.9*	·	·	·	37.2	6.1
O=C1NC[C@@H](CCCCN2C[C@H](Cc3ccccc3)N(CC3CCCCC3)C(=O)C2=O)N(Cc2ccccc2)C1=O	·	1.2	-1.3	5.4*	·	2.9
O=C(NCC[C@H]1CC[C@H](NC(=O)C2CCCCC2)[C@@H](CO)O1)c1cc(Cl)cc(Cl)c1	·	·	-2.8	0.6	7.4	·
Cc1ccc2nc(-c3ccc(NC(=O)CSc4nc(N)cc(=O)[nH]4)cc3)sc2c1	66.0	56.4*	0.5	-0.2	?	6.3
COc1ccc(-c2csc(C(C)(O)c3ccccc3)n2)cc1 (stereo not drawn)	·	1.1	0.1	0.1	59.9*	-0.9
Cc1ccc2cc(/C=N/Nc3nc4ccccc4[nH]3)c(Cl)nc2c1	13.6	·	1.5	-0.1	·	7.8*
CCN(C(=O)CSc1nnc(-c2ccccc2Br)o1)C1CCS(=O)(=O)C1 (stereo not drawn)	4.6	-1.7	1.5	0.2	·	2.7
CCCCn1cnc2c(=O)[nH]ccc21	·	·	·	·	·	-6.3
SMILES	MITF act	Wnt act	AF4-AF9 inh	FGF22 binding	esBAF inh	SMARCA2 activ
COc1ccc(C)cc1NC(=S)NNC(=O)c1c(Br)cnn1C	5.2	2.4	-6.5	44.2*	·	-2.1
Cc1ccccc1Nc1nnc(SCC2CCCCO2)s1 (stereo not drawn)	12.8	50.2*	-2.7	0.3	15.6	3.2
Cc1ccc(S(=O)(=O)N(C)C[C@H]2Oc3ccc(NC(=O)Cc4cn(C)c5ccccc45)cc3CC(=O)N([C@H](C)CO)C[C@@H]2C)cc1	·	·	-1.3	-0.3	1.1	·
O=C(C[C@@H]1CC[C@@H](NC(=O)C2CCC2)[C@H](CO)O1)NCCCN1CCOCC1	·	·	-1.1	0.1	2.0	·
Cc1ccc2nc(NC(=O)CS(=O)(=O)Cc3ccccc3)sc2c1	16.1	40.1*	-30.2	0.3	5.7	-5.0
COc1cc(/C=N/NC(=O)c2ccc(O)cc2)ccc1Oc1ccc([N+](=O)[O-])cn1	-5.6	-3.3	4.7	44.0*	·	-2.3
O=C(Nc1cc(F)ccc1F)N[C@H]1CC[C@H](CCNC(=O)c2cnccn2)O[C@H]1CO	·	·	-3.9	0.0	-2.1	·
Cc1cccc(OC(C)C(=O)OCC(=O)N2CCN(c3ccccc3)CC2)c1 (stereo not drawn)	8.7	0.1	5.1	43.6*	·	-2.6
Cc1nc2ccc(S(=O)(=O)Nc3cccc(-c4nc5cccnc5s4)c3C)cc2s1	-5.4	-6.4	-4.0	-0.1	-8.7	-5.0
COc1ccc(NC(=O)CN2C(=O)N(C)Cc3ccccc32)c(C)c1	-5.6	3.1	-1.7	44.1*	·	3.7
O=C(c1ccccn1)N1CC(=O)N2[C@H](CO)[C@H](c3ccc(C#Cc4ccccc4)cc3)[C@H]2C1	·	·	0.4	·	·	·
C[C@H]1CN([C@@H](C)CO)S(=O)(=O)c2ccc(C3=CCCCC3)cc2O[C@@H]1CN(C)C(=O)c1ccncc1	·	·	1.7	-0.1	4.6	·
CC(=O)Nc1c(-c2ccc3ccccc3c2)nc2ccccn12	82.3*	23.4	-0.3	-0.2	56.9*	6.5
N#Cc1ccc(-c2ccc3c(c2)[C@H]2[C@H](CCN2C(=O)c2ccccc2F)[C@@H](CO)N3)cc1	·	·	-3.6	0.7	-8.4	·
CC(C)(C)C(=O)Nc1ccc(C(=O)Nc2cccnc2)cc1	68.9	49.0*	·	·	20.8	2.4
CCCN(CCC)CCNC(=O)c1cc2c(-c3ccc(Cl)cc3)nn(C)c2s1	-6.5	0.3	10.2	-0.4	-7.7	0.5
CC(C)(C)C(=O)NC1=NN(c2c(Cl)cc(Cl)cc2Cl)C(=O)C1	-3.1	1.7	2.2	0.2	·	2.2
Cc1cc(C)n(/C(=C\N(C)C)C(=O)c2cccc([N+](=O)[O-])c2)n1	·	1.9	50.6*	-0.3	-6.2	-1.8
N#Cc1ccc(-c2ccc([C@@H]3[C@@H](CO)N4C(=O)CN(C(=O)C5CCCC5)C[C@@H]34)cc2)cc1	·	·	-12.0	·	·	·
CC=Cc1ccc2n(c1=O)C[C@H]1[C@H](CO)[C@@H](C(=O)NCC)[C@@H]2N1CCC(F)(F)F (mixture of isomers)	·	·	2.9	-0.1	-0.3	·
C=CCOc1cccc(CNCCCN2CCOCC2)c1	-3.4	-1.0	-1.5	43.5*	·	-3.5
